Results filed as inconclusive are left out. Activity calls are given as the source filed them. The calls were made as follows: active = hit-call score of the fitted dose curve at least 0.9, where 1 is the maximum; inconclusive = response in the unintended direction; inactive = score below 0.9.

Sequence of human Thyroid Receptor alpha (THRa1), THRA (gene 7067) (P10827 whole entry, looked up, the tested form may be a part): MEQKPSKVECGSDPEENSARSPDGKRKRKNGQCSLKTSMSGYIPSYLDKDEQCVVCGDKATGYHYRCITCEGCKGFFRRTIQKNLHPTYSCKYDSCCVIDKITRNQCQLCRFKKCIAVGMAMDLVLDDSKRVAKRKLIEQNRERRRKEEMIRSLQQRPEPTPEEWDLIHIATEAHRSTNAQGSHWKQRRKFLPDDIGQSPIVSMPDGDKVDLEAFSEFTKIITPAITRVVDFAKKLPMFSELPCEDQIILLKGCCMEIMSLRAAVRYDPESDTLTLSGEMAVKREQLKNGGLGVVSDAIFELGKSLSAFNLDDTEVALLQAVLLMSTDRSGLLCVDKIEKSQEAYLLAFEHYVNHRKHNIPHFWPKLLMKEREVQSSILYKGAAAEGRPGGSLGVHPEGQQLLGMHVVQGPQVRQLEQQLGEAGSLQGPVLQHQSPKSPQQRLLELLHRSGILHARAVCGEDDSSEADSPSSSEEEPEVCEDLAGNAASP

In the assay the target is human Thyroid Receptor alpha (THRa1), THRA (gene 7067) (UniProt P10827). As to the kind of experiment: ATG_THRa1_TRANS: Attagene TRANS-FACTORIAL HepG2 Assay for human Thyroid Receptor alpha (THRa1) (AID 2283014). The method, boiled down:
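HepG2 cells transiently transfected with chimeric NR-Gal4 and GAL4-UAS reporter units, dosed 24 h. Reporter mRNA quantified by RT-PCR, fluorescent labeling, HpaI digestion and capillary electrophoresis; gain-of-signal fit versus DMSO.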
For `Oc1ccc(Nc2ccccc2)cc1`, the result was inactive.
For `Nc1ccc([N+](=O)[O-])cc1O` the value was “inactive”; for `FC(F)(F)C(F)(F)C(F)(F)C(F)(F)C(F)(F)C(F)(F)C(F)(F)C(F)(F)F`, “inactive”; for `O=C(C=Cc1ccccc1)OCC=Cc1ccccc1`, “inactive”.
For `CCCCNc1ccccc1` the value was “inactive”; for `CCO[Si](CCC(F)(F)C(F)(F)C(F)(F)C(F)(F)C(F)(F)C(F)(F)F)(OCC)OCC`, “inactive”.
In the case of `C(=C(c1ccccc1)c1ccccc1)c1ccccc1` it was “inactive”; in that of `CCc1ccc(C(c2ccc(CC)cc2)C(Cl)Cl)cc1`, “inactive”.
Take `O=C(O)C=C(C(F)(F)F)C(F)(F)F`: the outcome was inactive.
As to `CCCCCC=O`, the outcome was inactive.
For `CCN(CC)c1ccc2c(C)cc(=O)oc2c1` the value was “inactive”; for `CCc1c(Br)c(Br)c(Br)c(Br)c1Br`, “inactive”; for `OCC(F)(F)C(F)(F)C(F)(F)F`, “inactive”.
In the case of `CNC(=S)NC` it was “inactive”; in that of `CCC(=O)OCCc1ccccc1`, “inactive”.
In the case of `Cc1cc(C)cc(O)c1` it was “inactive”; in that of `O=S(=O)(O)c1ccc2ccccc2c1`, “inactive”.
In the case of `O=C(O)C(F)(F)C(F)(F)F`, the molecule was classed as inactive.
Consider `C=CC/C=C/C/C=C/C/C=C/C`, for which the result was inactive.
